Some test systems named below: NCI-H23 lung; NCI-H226 lung; NCI-H322M lung; HOP-62 NSCLC; NCI-H460 lung; HOP-92 NSCLC; NCI-H522 lung; A549/ATCC NSCLC; 786-0 renal; COLO 205 colon; DU-145 prostate; K-562 leukemia; MALME-3M melanoma; MDA-MB-231 breast; RXF 393 renal; SF-268 CNS; SF-295 CNS; SF-539 CNS; UACC-257 melanoma; M14 melanoma.
Test in all cases: NCI-60 one-dose screen, 48 h (100 = growth as untreated, 0 = no growth, -100 = all killed)
Details in all cases: 10 µM unless noted

The panel holds about 83,000 compounds, 20% with a hit somewhere; the sample as a whole holds those more often.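 Results are percent growth after 48 hours of single-concentration exposure. 100 means growth as in untreated cells, lower positive values show inhibition; negative values down to -100 show cell death.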 Values without a mark were called inactive. Active and inactive are the calls of the source. Rule for the calls: active = growth percent below 10; inactive = the rest.

With `CCCCCCN(CCCCCC)c1ccc(/C=C2/SC(=O)N(c3nc(N4CCCC4)nc(N4CCCC4)n3)C2=O)c(C)c1`, the growth is 47.2% with NCI-H23 lung; 92.5% in the assay on NCI-H226 lung; 99% in the assay on NCI-H322M lung; 119% in the assay on HOP-62 NSCLC; 57.5% in the assay on NCI-H460 lung; -3.12% (active) in the assay on HOP-92 NSCLC. Also, the growth in the assay on NCI-H522 lung is 53.2%; in the assay on A549/ATCC NSCLC, 54.2%; with 786-0 renal, 63.5%; in the assay with COLO 205 colon it was 82.1%; in the assay with DU-145 prostate it was 77.3%; with K-562 leukemia, 37.5%. Further, the growth in the assay on MALME-3M melanoma is 71.5%; with MDA-MB-231 breast, 85.7%; in the assay on RXF 393 renal it was 84.7%; in the assay with SF-268 CNS, 73.2%; with SF-295 CNS, 56.7%; in the assay with SF-539 CNS, 114%. Besides, the figures for the growth in the assay on UACC-257 melanoma and with M14 melanoma were 72.6% and 69.3%, respectively.
Consider `O=C1CC(N2C(=O)/C(=C/C(Cl)=C\c3ccc([N+](=O)[O-])cc3)SC2=S)C(=O)N1c1ccc(O)cc1` (stereo not given), for which the growth is -41.7% (active) in the assay on NCI-H23 lung; -64% (active) in the assay with NCI-H226 lung; 12.2% in the assay with NCI-H322M lung; 5.91% (active) with HOP-62 NSCLC; 0.922% (active) in the assay with NCI-H460 lung; -6.73% (active) in the assay on HOP-92 NSCLC. Moreover, the growth is -24.1% (active) in the assay with NCI-H522 lung; 15.6% in the assay with A549/ATCC NSCLC; -3.2% (active) in the assay on 786-0 renal; -42.9% (active) with COLO 205 colon; 0.996% (active) in the assay on DU-145 prostate; 6.6% (active) with K-562 leukemia. The growth in the assay on MALME-3M melanoma is -39% (active); in the assay with MDA-MB-231 breast, -10.3% (active); in the assay on RXF 393 renal, -70.5% (active); with SF-268 CNS it was 5.72% (active); with SF-295 CNS, -37.2% (active); in the assay on SF-539 CNS it was -28.8% (active). The growth is -5.88% (active) in the assay on UACC-257 melanoma and -7.42% (active) in the assay on M14 melanoma.
With `CNC(=O)c1cc(Oc2cccc3nc(Nc4ccc(F)c(Cl)c4)ccc23)ccn1`, the growth with NCI-H23 lung is 70%; in the assay on NCI-H226 lung it was 46.9%; in the assay on NCI-H322M lung, 76.6%; in the assay with HOP-62 NSCLC, 50.5%; in the assay with NCI-H460 lung, 62.5%; with HOP-92 NSCLC, 77.9%. Further, the growth in the assay on NCI-H522 lung is 40%; in the assay with A549/ATCC NSCLC, 42.1%; in the assay on 786-0 renal, 42.6%; in the assay with COLO 205 colon, 43.7%; in the assay with DU-145 prostate, 93.2%; in the assay with K-562 leukemia it was 26%. Besides, the growth is 40.2% in the assay on MALME-3M melanoma; 62.7% with MDA-MB-231 breast; 75.3% with RXF 393 renal; 54.5% in the assay on SF-268 CNS; 87% with SF-295 CNS; 55.9% in the assay with SF-539 CNS. In addition, the growth in the assay on UACC-257 melanoma was 40%; with M14 melanoma, 51.8%.
In the case of `CC/C=C\CCC/C=C1/C(=O)C=C[C@@H]1C/C=C\CCCC(=O)O`, the growth in the assay with NCI-H23 lung is 80.4%; in the assay on NCI-H226 lung, 90.3%; with NCI-H322M lung, 107%; with HOP-62 NSCLC, 100%; with NCI-H460 lung it was 83.7%; in the assay with HOP-92 NSCLC, 75.3%. The growth was 29.9% in the assay with NCI-H522 lung; 79.9% with A549/ATCC NSCLC; 85.2% with 786-0 renal; 85.8% with COLO 205 colon; 83.9% in the assay on DU-145 prostate; 7.87% (active) with K-562 leukemia. Further, the growth in the assay on MALME-3M melanoma is 92%; with MDA-MB-231 breast it was 44.1%; in the assay with RXF 393 renal, 108%; with SF-268 CNS, 89%; in the assay on SF-295 CNS, 82.9%; in the assay with SF-539 CNS, 103%. In addition, the growth with UACC-257 melanoma was 72.3%; in the assay on M14 melanoma, 54.6%.
In the case of `Cc1c(C(=O)OC(=NC2CCCCC2)NC2CCCCC2)sc2c1c(=O)nc1c(C#N)n[nH]n12`, the growth with NCI-H23 lung is 97.3%; with NCI-H226 lung, 131%; in the assay with NCI-H322M lung it was 115%; in the assay with HOP-62 NSCLC, 89.5%; in the assay on NCI-H460 lung it was 112%; with HOP-92 NSCLC, -16.8% (active). For the same compound, the growth in the assay with NCI-H522 lung is 89.2%; with A549/ATCC NSCLC, 108%; in the assay on 786-0 renal, 92%; in the assay with COLO 205 colon, 120%; in the assay on DU-145 prostate it was 110%; in the assay with K-562 leukemia, 82.7%. The growth with MALME-3M melanoma was 113%; in the assay with MDA-MB-231 breast, 113%; in the assay with RXF 393 renal, 99.2%; with SF-268 CNS, 106%; in the assay on SF-295 CNS it was 109%; in the assay on SF-539 CNS, 104%. Moreover, the growth in the assay on UACC-257 melanoma is 102%; in the assay with M14 melanoma, 103%.
Turning to `CC1O[C@@H](OC2[C@H](OC(=O)/C=C/c3ccc(O)c(O)c3)C(COC3O[C@H](C)C(O)C(O)[C@@H]3O)O[C@@H](OCCc3ccc(O)c(O)c3)[C@H]2O)[C@@H](O)C(O)[C@H]1O` (stereo not given in full), the growth with NCI-H23 lung was 101%; with NCI-H226 lung, 112%; in the assay with NCI-H322M lung, 89.4%; in the assay with HOP-62 NSCLC, 103%; in the assay on NCI-H460 lung, 109%; with HOP-92 NSCLC, 102%. Further, the growth with NCI-H522 lung was 86.6%; in the assay with A549/ATCC NSCLC it was 89.8%; in the assay on 786-0 renal it was 98.8%; with COLO 205 colon it was 104%; in the assay with DU-145 prostate it was 106%; with K-562 leukemia, 105%. In addition, the growth was 88.1% with MALME-3M melanoma; 108% in the assay on MDA-MB-231 breast; 125% with RXF 393 renal; 103% with SF-268 CNS; 103% in the assay with SF-295 CNS; 94.2% in the assay with SF-539 CNS. The results for the growth in the assay on UACC-257 melanoma and with M14 melanoma were 80.8% and 97.1%, respectively.
`CCN1C(=O)N(CC)C2Nn3c(s/c(=C\c4ccc(Cl)cc4Cl)c3=O)=NC21` (stereo not given): the growth was 43.1% with NCI-H23 lung; 98.2% in the assay on NCI-H226 lung; 65.5% with NCI-H322M lung; 72.3% in the assay on HOP-62 NSCLC; 16.4% in the assay with NCI-H460 lung; 68.3% in the assay on HOP-92 NSCLC. Also, the growth was 12.3% in the assay with NCI-H522 lung; 33% in the assay on A549/ATCC NSCLC; 34% in the assay with 786-0 renal; -23% (active) in the assay with COLO 205 colon; 24.2% in the assay with DU-145 prostate; 11.4% in the assay on K-562 leukemia. Also, the growth in the assay on MALME-3M melanoma is 75.6%; in the assay with MDA-MB-231 breast, 27.3%; with RXF 393 renal, 43%; in the assay with SF-268 CNS it was 64.6%; in the assay on SF-295 CNS, 26.5%; in the assay with SF-539 CNS, 13.1%. For the same compound, the growth in the assay on UACC-257 melanoma is 83.9%; with M14 melanoma, 26%.
Turning to `c1ccc2c(c1)nc(CN1CCOCC1)n1cc(N3CCCC3)nc21`, the growth in the assay with NCI-H23 lung is 94%; in the assay on NCI-H226 lung, 93.6%; in the assay with NCI-H322M lung it was 103%; in the assay on HOP-62 NSCLC it was 87.5%; with NCI-H460 lung, 117%; in the assay with HOP-92 NSCLC, -2.06% (active). Besides, the growth in the assay on NCI-H522 lung is 106%; in the assay with A549/ATCC NSCLC, 87.5%; in the assay with 786-0 renal, 91.8%; in the assay with COLO 205 colon it was 103%; in the assay with DU-145 prostate it was 106%; in the assay on K-562 leukemia, 67.8%. For the same compound, the growth is 96.9% in the assay on MALME-3M melanoma; 104% with MDA-MB-231 breast; 95% with RXF 393 renal; 110% in the assay with SF-268 CNS; 112% in the assay on SF-295 CNS; 91.5% in the assay with SF-539 CNS. Further, the growth in the assay with UACC-257 melanoma is 99.1%; in the assay on M14 melanoma, 107%.

These data come from PubChem BioAssay (NCI).
